The list is not random: actives were taken first. Their share in the collection is about 0.43%.
aGlu spleen mod: inhibitors or activators of human alpha-glucosidase in spleen homogenate; human spleen homogenate, 4-MU-alpha-glucoside fluorescence; P10253; Potency, µM (top dose mostly 79.9 µM), without a hit: at the top dose activity change, negative = inhibition, most hits filed as inhibitors; hit rate 0.006% among 240,000;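 also: potency is read from the fitted curve at half-maximal effect; 0% = enzyme with vehicle and -100% = no enzyme basal signal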
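Compounds were titrated against alpha-glucosidase in spleen homogenate at pH 5.0, with 1 mM 4-methylumbelliferyl substrate for 40 min at 37 C. Reactions were quenched with pH 10 NaOH/glycine and fluorescence measured.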
GLA spleen mod: alpha-galactosidase A (human) modulation. P06280. human spleen homogenate, 4MU-alpha-Gal fluorescence, 40 min. Potency, µM (top dose mostly 80 µM), without a hit: top-dose activity change, negative = inhibition, actives largely listed as inhibitors. hit rate 0.008% among 240,000;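 also: potency is read from the fitted curve at half-maximal effect; 0% = enzyme with vehicle and -100% = no enzyme basal signal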
Target sequence (P06280 32-429 limits assumed): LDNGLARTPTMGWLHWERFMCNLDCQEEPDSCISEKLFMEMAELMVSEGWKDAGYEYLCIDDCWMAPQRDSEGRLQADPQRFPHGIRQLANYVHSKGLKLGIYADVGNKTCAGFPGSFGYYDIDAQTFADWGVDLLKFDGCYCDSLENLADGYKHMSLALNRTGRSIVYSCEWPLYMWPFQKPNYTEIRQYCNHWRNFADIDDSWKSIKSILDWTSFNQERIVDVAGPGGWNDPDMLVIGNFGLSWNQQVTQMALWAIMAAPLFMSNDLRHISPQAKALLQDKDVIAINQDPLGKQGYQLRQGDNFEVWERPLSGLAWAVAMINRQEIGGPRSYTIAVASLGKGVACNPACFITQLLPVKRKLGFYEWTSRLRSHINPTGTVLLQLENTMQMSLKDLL
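qHTS titration in buffer at pH 5.0. Alpha-galactosidase activity in spleen homogenate was measured via 4-methylumbelliferone release from 1 mM fluorogenic substrate after 40 min at 37C and a pH 10 stop. AC50 came from Hill fits of control-normalized data.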
GAA inh: alpha-glucosidase (human) inhibition | P10253 | purified human GAA, 4-MU-alpha-glucoside fluorescence | Potency, µM (series often up to 76.9 µM), for the others: at the top dose activity change, negative = inhibition, actives largely listed as inhibitors | hit rate 0.005% among 200,000;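 also: potency is read from the fitted curve at half-maximal effect; plate controls were uninhibited enzyme wells for no effect and no-enzyme background for full effect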
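Fluorescence at Ex 365/Em 440 nm from 4-methylumbelliferone reported enzyme activity after 20 min at room temperature. Reactions used 4 nM enzyme and 400 uM substrate at pH 5.0; curves fitted with the Hill equation.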
GLA inh pH 4.5: blocks human alpha-galactosidase A at pH 4.5 | P06280 | purified enzyme, 4-MU-alpha-Gal fluorescence, pH 4.5 | activity change, negative = inhibition, % at 105 µM | 230,000 tested, under 10 active;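 also: 0% = full activity with enzyme and -100% = basal without enzyme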
GAA glycogen: inhibitors or activators of human alpha-glucosidase glycogen cleavage. P10253. recombinant GAA, glycogen substrate, Amplex Red glucose oxidase fluorescence. Potency, µM (top dose mostly 76.4 µM), inactives show top-dose activity change, negative = inhibition, usual class: inhibitors. hit rate 0.38% among 300,000. AID 2100;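 also: potency is read from the fitted curve at half-maximal effect; 0% = full enzyme reaction and -100% = no-enzyme basal signal; the screen sought inhibitors and activators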
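Recombinant enzyme (4 nM final) with compounds titrated up to 77 uM and bovine liver glycogen (30 ug) in citrate pH 5.0, 0.01% Tween-20, 37 C 40 min. Released glucose detected by Amplex Red/glucose oxidase (Ex 573/Em 610); AC50 from Hill fits.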
N370S GC: N370S glucocerebrosidase modulation, Gaucher chaperone candidate; hit rate 0.092% among 330,000; N370S GC spleen homogenate, 4MU-glucoside fluorescence; Potency, µM (highest dose often 59.4 µM), without a hit: at the highest dose activity change, negative = inhibition, most hits filed as inhibitors;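 also: potency is read from the fitted curve at half-maximal effect; 0% = full enzyme activity and -100% = no enzyme basal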
* marks the source's active call; other numbers are inactive results; ? = inconclusive; · = no result given; [ ] = another dose, or the depositor's remark. Calls follow the shape of the dose curve; as a rule, active = well fitted curve in the direction sought with a large enough effect; inconclusive = small, poorly fitted or top-dose-only effect, or another doubt; inactive = no such curve, though single readings can be large; an effect the other way counts as inactive or inconclusive.

SMILES | aGlu spleen mod | GLA spleen mod | GAA inh | GLA inh pH 4.5 | GAA glycogen | N370S GC
CCC(=O)Nc1cccc(C(=O)N(Cc2ccccc2)Cc2ccccc2)c1 | · | · | · | · | -3.3%[76.3 µM] | 7.08µM*
CCc1ccccc1Nc1ccc(C(=O)O)cc1N | -12.7% | -0.2% | -4.6% | -2.5 | 3.14µM* | 5.6%
CCCCC(CC)COC(=O)COc1ccc(Cl)cc1Cl (stereo not drawn) | -5.2% | -1.1% | · | · | · | 5.8%
Cc1cc(NC(=O)CN2CCN(c3ccc(O)cc3)CC2)no1 | -9.8% | 0.8% | 0.4% | 4.5 | 8.91µM* | 6.2%
CC[C@H](C)[C@H](NC(=O)CNC(=O)[C@H](CCCNC(=N)N)NC(=O)[C@H](CO)NC(=O)[C@H](C)NC(=O)[C@H](Cc1ccc(O)cc1)NC(=O)[C@H](Cc1c[nH]c2ccccc12)NC(=O)[C@H](C)NC(=O)[C@@H]1CCCN1C(=O)[C@H](CC(N)=O)NC(=O)[C@@H](NC(=O)[C@H](CC(=O)O)NC(=O)[C@@H]1CCCN1C(=O)[C@@H](N)[C@@H](C)O)[C@@H](C)CC)C(=O)N[C@@H](CCCNC(=N)N)C(=O)N1CCC[C@H]1C(=O)N[C@H](C(=O)NCC(=O)N[C@@H](CCCNC(=N)N)C(=O)N[C@@H](Cc1ccccc1)C(N)=O)C(C)C | 4.2% | -6.3% | · | · | · | -0.7%
O=C(O)c1ccccc1NC(=O)N1c2ccccc2Sc2ccccc21 | · | · | · | · | 17.8µM* | ·
CC1=NNC(=O)C1C(c1ccccc1)C1C(=O)NN=C1C (stereo not drawn) | 0.8% | 5.4% | ? | -2.8 | 12.6µM* | 3.8%
COC(=O)CCCCCNc1ccc(C(=O)OC)cc1N | 3.0% | 7.0% | ? | -5.6 | 22.4µM* | -0.7%
O=C(NNc1cccc(Cl)n1)c1c(F)cccc1F | · | 1.1% | -4.5% | 14.8 | ? | 6.5%
CCOC(=O)N1CCc2c(sc(N)c2C#N)C1 | -1.7% | -1.8% | · | 5.8 | ? | 12.9%
N=c1c2c(-c3ccccc3)c(-c3ccccc3)n(Cc3ccccc3)c2ncn1CCO | -19.0% | -16.1% | ? | ? | 4.9% | 3.98µM*
CCCCc1cc2c(cn1)=C(OC(=O)c1ccc(Cl)nc1)C(C)(OC(=O)CC)C(=O)C=2 (stereo not drawn) | 10.7%[17.4 µM] | 6.3%[17.5 µM] | · | 6.8 | · | -3.9%[12.8 µM]
CCOC(=O)CC(=O)CSc1nc2ccc(C)cc2cc1C#N | -2.3% | 4.7% | ? | -6.7 | -3.9% | 22.4µM*
CCOC(=O)c1c(/N=C/c2cccc([N+](=O)[O-])c2O)sc2c1CCC2 | 0.2% | -13.8% | -3.0% | -5.9 | -15.0% | -8.5%
CN1CCN(C2Cc3ccccc3Sc3ccc(Cl)cc32)CC1 (stereo not drawn) | 5.0% | 0.7% | · | -9.0 | · | ?
Cc1ccc(S(=O)(=O)NNC(=O)c2snnc2C)cc1 | -0.4% | 0.7% | -5.0% | 1.9 | 25.1µM* | -13.3%
C#CCOCCOCCOCCNc1nc(N2CCN(C(=O)CCCCCCCCCCNC(=O)[C@H]([C@@H](C)CC)n3cc(CCCCN=C(N)N)nn3)CC2)nc(N2CCN(C(=O)CCCCCCCCCCNC(=O)[C@H](CCCCN)n3cc(C)nn3)CC2)n1 | · | · | · | · | · | 15.8µM*
Oc1cc(O)c2c(c1)O[C@H](c1ccc(O)c(O)c1)[C@H](O)C2 | 11.4%[29.1 µM] | 7.0%[29.1 µM] | · | 7.3 | 10µM* | -6.2%
CCOC(=O)C1CCc2sc(N)c(C#N)c21 (stereo not drawn) | 5.7% | 2.8% | -12.6% | -1.0 | 4.97µM* | -1.2%
NNc1nc(Nc2ccc([N+](=O)[O-])cc2)nc(N2CCCCCC2)n1 | · | · | · | · | ? | -22.7%
CCOC(=O)c1c(/N=C/c2ccc(O)cc2O)sc2c1CCC2 | -12.0% | -9.3% | 1.8% | -15.2 | 35.5µM* | -14.9%
O=C(NCCCCc1ccccc1)C12CN(Cc3ccccc3)CC1C(c1cccc([N+](=O)[O-])c1)=NO2 (stereo not drawn) | -8.4% | -8.0% | -2.5% | -11.6 | -9.8% | -7.4%
O=C(CN1CCN(c2ccc(O)cc2)CC1)Nc1cc([N+](=O)[O-])ccc1Cl | 2.8% | 10.5% | 2.2% | -1.9 | 11.2µM* | -3.5%
S=C(Nc1ccc(Nc2ccccc2)cc1)N1CCN(c2ncccn2)CC1 | -6.9% | 2.5% | 1.8% | -2.9 | 8.91µM* | -7.7%
COc1ccc(Nc2nc(-c3ccccc3)nc3ccccc23)cc1 | · | · | · | · | -12.8% | ?

Source: PubChem BioAssay (National Center for Advancing Translational Sciences (NCATS))
